# Test results reported in PubChem BioAssay (EPA / NIEHS).
# Inconclusive results are not listed. The source made the active and inactive calls. Rule for the calls, unless noted: active = hit-call score of the fitted dose curve at least 0.9, where 1 is the maximum; inconclusive = response in the unintended direction; inactive = score below 0.9.
# Key:
# [1] = read-out: Cytochrome P450 3A4 (Homo sapiens) (UniProt P08684); experiment: CLD_CYP3A4_24hr: CellzDirect (CLD) Gene Expression Assay for xenobiotic metabolism (CYP3A4) at 24 hours (AID 2283689)
# How it was run: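 CYP3A4 mRNA induction read by quantitative nuclease protection (chemiluminescence) 24 hr after dosing. Cultured human hepatocytes (two donor preparations) treated daily, vehicle 0.2% DMSO; phase-contrast morphology annotates cytotoxicity.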
# [2] = read-out: ABC Transporter (ABCB1), ABCB1 (gene 5243); experiment: CLD_ABCB1_48hr: CellzDirect (CLD) Gene Expression Assay for ABC Transporter (ABCB1) at 48 hours (AID 2283695)
# How it was run: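 ABCB1 mRNA was measured by quantitative nuclease protection assay (chemiluminescence) 48 h after dosing. Human hepatocyte cultures from two separate donors received fresh dosing solutions daily for two days, with 0.2% DMSO as vehicle. Positive-direction fit against DMSO.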
# [3] = read-out: Cytochrome P450 2B6 (Homo sapiens) (UniProt P20813); experiment: CLD_CYP2B6_48hr: CellzDirect (CLD) Gene Expression Assay for xenobiotic metabolism (CYP2B6) at 48 hours (AID 2283699);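 note: actives raise transcript level above DMSO so potency reflects induction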
# How it was run: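 CYP2B6 transcript induction, read by quantitative nuclease protection (S1 digestion, chemiluminescent detection) 48 h after dosing, is fitted upward against 0.2% DMSO. Cultured human liver primary cells, two donor preparations, received fresh chemical daily over multiple concentrations.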
# [4] = read-out: xenobiotic metabolism (CYP2C9), CYP2C9 (gene 1559); experiment: CLD_CYP2C9_48hr: CellzDirect (CLD) Gene Expression Assay for xenobiotic metabolism (CYP1A2) at 48 hours (AID 2283701; active = hit-call score of the fitted dose curve at least 0.9, where 1 is the maximum; inactive = score below 0.9)
# How it was run: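 mRNA level measured by quantitative nuclease protection (S1 digestion, chemiluminescent detection) in lysates of human primary hepatocytes exposed 48 h with daily re-dosing. Induction fitted positively versus 0.2% DMSO; morphology-based cytotoxicity flagged yes/no.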
# [5] = read-out: xenobiotic metabolism (CYP1A2), CYP1A2 (gene 1544); experiment: CLD_CYP1A2_48hr: CellzDirect (CLD) Gene Expression Assay for xenobiotic metabolism (CYP1A2) at 48 hours (AID 2283703)
# How it was run: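 Cytotoxicity was flagged yes/no from morphology, while CYP1A2 transcript induction was detected by qNPA chemiluminescence after a 48-hour exposure. Human primary hepatocyte cultures from separate donors received fresh dosing solutions daily over two days, with 0.2% DMSO as vehicle and baseline.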
# [6] = read-out: Broad substrate specificity ATP-binding cassette transporter ABCG2 (Homo sapiens) (UniProt Q9UNQ0); experiment: CLD_ABCG2_48hr: CellzDirect (CLD) Gene Expression Assay for ABC Transporter (ABCG2) at 48 hours (AID 2283704);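 for AC50: potency for induction of ABCG2 mRNA above the DMSO baseline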
# How it was run: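 ABCG2 transcript measured at 48 h by quantitative nuclease protection (chemiluminescent) and fitted for increase relative to 0.2% DMSO. Hepatocyte cultures from separate donors got fresh compound daily over two days; morphology annotated cytotoxicity.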
# [7] = read-out: organic anion transporter (SLCO1B1), SLCO1B1 (gene 10599); experiment: CLD_SLCO1B1_48hr: CellzDirect (CLD) Gene Expression Assay for organic anion transporter (SLCO1B1) at 48 hours (AID 2283707)
# How it was run: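 SLCO1B1 transcript quantified by qNPA with chemiluminescent readout after 48 h of once-daily chemical exposure. Cultured human primary hepatocytes came from two donors, with 0.2% DMSO vehicle; positive-direction fitting against DMSO, cytotoxicity flagged by morphology.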
# [8] = STM_H9_OrnithineISnorm_perc: Stemina devTOX quickPredict H9 human embryonic stem cell (hESC)-based Assay for Ornithine (ORN) Metabolite Biomarker, Normalized (AID 2283712; active = hit-call score of the fitted dose curve at least 0.9, where 1 is the maximum; inactive = score below 0.9;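 note: ornithine released into spent medium during last day measured by mass spectrometry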)
# How it was run: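 Metabolite endpoint from spent media of pluripotent H9 cells treated 72 h with daily re-feeding; ornithine measured by UPLC-HRMS against its 13C spike-in and referenced to the median 0.1% DMSO vehicle response.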
# [9] = STM_H9_CystineISnorm_perc: Stemina devTOX quickPredict H9 human embryonic stem cell (hESC)-based Assay for Cystine (CYSS) Metabolite Biomarker, Normalized (AID 2283713; active = hit-call score of the fitted dose curve at least 0.9, where 1 is the maximum; inactive = score below 0.9)
# How it was run: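 Normalized cystine level in conditioned medium from the final 24h of a 72h treatment of pluripotent H9 cells (daily media and compound renewal). Quantified by UPLC-HRMS with C13-labeled internal standard; scaled to median of 0.1% DMSO vehicle wells.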
# [10] = Tanguay_ZF_120hpf_ActivityScore_legacy: (Legacy) Oregon State University Tanguay Lab 120 Hour Post-fertilization zebrafish Assay Score for Activity (AID 2283742);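 for AC50: dechorionated Tropical 5D wild-type zebrafish embryos held singly per well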
# How it was run: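 Dechorionated 5D embryos, one per well, static exposure 6–120 hpf, 28C, sealed and dark; final DMSO 0.64% (vol/vol). Brightfield binary scoring of mortality plus 18 endpoints; gain-of-signal fit versus DMSO baseline.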
# [11] = read-out: sulfotransferase (SULT2A), SULT2A1 (gene 6822); experiment: CLD_SULT2A_24hr: CellzDirect (CLD) Gene Expression Assay for sulfotransferase (SULT2A) at 24 hours (AID 2283694);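 for AC50: potency for increased SULT2A1 mRNA level as induction over DMSO baseline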
# How it was run: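 mRNA is measured by qNPA: probe hybridisation, S1 nuclease digestion, chemiluminescence, in lysates from human primary hepatocytes harvested 24 h after daily dosing. Vehicle was 0.2% DMSO. Phase-contrast microscopy flagged cytotoxicity (yes/no).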
# [12] = read-out: glucuronosyltransferase (UGT1A1), UGT1A1 (gene 54658); experiment: CLD_UGT1A1_24hr: CellzDirect (CLD) Gene Expression Assay for glucuronosyltransferase (UGT1A1) at 24 hours (AID 2283696)
# How it was run: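 UGT1A1 transcript induction was measured by quantitative nuclease protection assay (chemiluminescence) in human hepatocyte cultures 24 h after daily fresh dosing, with 0.2% DMSO as vehicle and baseline.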
# [13] = read-out: alkyl and aryl transferase (GSTA2), GSTA2 (gene 2939); experiment: CLD_GSTA2_48hr: CellzDirect (CLD) Gene Expression Assay for alkyl and aryl transferase (GSTA2) at 48 hours (AID 2283708);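 note: active means mRNA induction above DMSO vehicle baseline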
# How it was run: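 GSTA2 mRNA quantified by qNPA chemiluminescence in human primary hepatocyte lysates after 48 h of daily fresh chemical dosing. Increases fitted against 0.2% DMSO vehicle baseline; cytotoxicity from morphology annotated yes/no.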
# [14] = read-out: glucuronosyltransferase (UGT1A1), UGT1A1 (gene 54658); experiment: CLD_UGT1A1_48hr: CellzDirect (CLD) Gene Expression Assay for glucuronosyltransferase (UGT1A1) at 48 hours (AID 2283709);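 note: actives increase expression relative to DMSO so potency refers to induction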
# How it was run: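 Quantitative nuclease protection assay (chemiluminescent) for UGT1A1 mRNA at 48 h in human hepatocyte cultures from two donors, redosed daily with fresh solutions. Induction fitted relative to 0.2% DMSO; phase-contrast morphology annotated cytotoxicity.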
# [15] = read-out: alkyl and aryl transferase (GSTA2), GSTA2 (gene 2939); experiment: CLD_GSTA2_24hr: CellzDirect (CLD) Gene Expression Assay for alkyl and aryl transferase (GSTA2) at 24 hours (AID 2283693)
# How it was run: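 GSTA2 transcript levels were quantified by quantitative nuclease protection assay in primary human hepatocytes 24 h after daily dosing with fresh solutions at multiple concentrations; 0.2% DMSO vehicle as baseline, cytotoxicity flagged morphologically.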
# [16] = read-out: sulfotransferase (SULT2A), SULT2A1 (gene 6822); experiment: CLD_SULT2A_48hr: CellzDirect (CLD) Gene Expression Assay for sulfotransferase (SULT2A) at 48 hours (AID 2283710);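 note: hits raise SULT2A1 transcript above the 0.2% DMSO vehicle baseline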
# How it was run: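 SULT2A1 transcript measured by qNPA chemiluminescence in human primary hepatocyte cultures after 48 h, with fresh dosing solutions on two consecutive days; gain-of-signal fitting against 0.2% DMSO vehicle; cytotoxicity annotated from phase-contrast morphology.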
# [17] = STM_H9_OrnCyssISnorm_ratio: Stemina devTOX quickPredict H9 human embryonic stem cell (hESC)-based Assay for Ornithine (ORN):Cystine (CYSS) Ratio (AID 2283714)
# How it was run: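 UPLC-HRMS of spent media: ORN/CYSS ratio of internal-standard-normalized percentages, DMSO (0.1%) baseline. Pluripotent H9 hESCs, 72h exposure, daily re-dosing with fresh media; last 24h media collected.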
# [18] = CEETOX_H295R_MTT_cell_viability: Viability Assessment in the CeeTox HT-H295R MTT Assay (AID 2283718; active = hit-call score of the fitted dose curve at least 0.9, where 1 is the maximum; inactive = score below 0.9)
# How it was run: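 Human H295R adrenal cells, prestimulated 48 h with 10 uM forskolin, were exposed 48 h to chemicals in 0.1% DMSO. Viability was measured in the same wells by MTT (0.5 mg/ml, 4 h, 37 C), absorbance 570/650 nm, as percent of controls.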
# [19] = read-out: Cytochrome P450 3A4 (Homo sapiens) (UniProt P08684); experiment: CLD_CYP3A4_48hr: CellzDirect (CLD) Gene Expression Assay for xenobiotic metabolism (CYP3A4) at 48 hours (AID 2283698)
# How it was run: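 CYP3A4 induction read by qNPA chemiluminescence after 48 h, with fresh dosing solutions on consecutive days, in cultured human hepatocytes (two donors). Vehicle 0.2% DMSO as baseline; microscopy-based cytotoxicity annotated yes/no alongside data.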
# Chain of Broad substrate specificity ATP-binding cassette transporter ABCG2 (Homo sapiens) (Q9UNQ0 whole entry, looked up): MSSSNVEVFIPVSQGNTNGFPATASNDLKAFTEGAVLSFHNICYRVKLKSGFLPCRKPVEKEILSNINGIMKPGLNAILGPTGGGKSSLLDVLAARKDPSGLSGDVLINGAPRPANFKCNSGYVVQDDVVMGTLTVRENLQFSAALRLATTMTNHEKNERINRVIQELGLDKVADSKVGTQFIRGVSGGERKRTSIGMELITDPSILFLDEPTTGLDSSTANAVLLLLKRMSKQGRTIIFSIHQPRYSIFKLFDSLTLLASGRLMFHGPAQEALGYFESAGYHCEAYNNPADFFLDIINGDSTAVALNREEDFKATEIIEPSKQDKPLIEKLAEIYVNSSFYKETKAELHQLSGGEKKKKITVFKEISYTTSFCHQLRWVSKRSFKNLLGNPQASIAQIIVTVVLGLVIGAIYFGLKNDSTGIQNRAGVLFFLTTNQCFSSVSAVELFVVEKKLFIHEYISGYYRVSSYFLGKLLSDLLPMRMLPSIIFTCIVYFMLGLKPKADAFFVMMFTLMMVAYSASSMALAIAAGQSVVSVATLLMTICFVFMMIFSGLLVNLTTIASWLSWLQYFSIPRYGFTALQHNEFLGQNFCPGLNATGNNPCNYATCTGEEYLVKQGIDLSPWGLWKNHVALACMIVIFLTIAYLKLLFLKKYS
# Chain of Cytochrome P450 3A4 (Homo sapiens) (P08684 whole entry, looked up): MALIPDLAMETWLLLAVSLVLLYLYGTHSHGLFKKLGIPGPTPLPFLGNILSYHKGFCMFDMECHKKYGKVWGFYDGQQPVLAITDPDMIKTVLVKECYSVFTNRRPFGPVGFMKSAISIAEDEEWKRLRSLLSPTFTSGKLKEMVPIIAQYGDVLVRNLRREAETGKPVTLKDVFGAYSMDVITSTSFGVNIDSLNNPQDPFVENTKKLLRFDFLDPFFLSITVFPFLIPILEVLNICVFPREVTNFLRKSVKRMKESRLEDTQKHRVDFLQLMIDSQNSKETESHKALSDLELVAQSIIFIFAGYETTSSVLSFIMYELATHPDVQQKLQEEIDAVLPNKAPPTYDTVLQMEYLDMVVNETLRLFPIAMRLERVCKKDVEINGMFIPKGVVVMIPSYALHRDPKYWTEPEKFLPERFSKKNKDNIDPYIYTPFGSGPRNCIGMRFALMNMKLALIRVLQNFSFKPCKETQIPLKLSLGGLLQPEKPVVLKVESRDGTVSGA
smiles,measurement,setting,value
C[N+]1(C)CCCCC1,AC50,[1],1.89 µM (active)
same,outcome,[2],inactive
same,outcome,[3],inactive
same,AC50,[4],0.0004 µM (active)
same,outcome,[5],inactive
same,outcome,[6],inactive
same,outcome,[7],inactive
same,outcome,[8],inactive
same,outcome,[9],inactive
same,outcome,[10],inactive
CCOP(=O)(OCC)Oc1cc(C)nc(C(C)C)n1,outcome,[11],inactive
same,outcome,[12],inactive
same,AC50,[3],5.53 µM (active)
same,AC50,[5],11.6 µM (active)
same,outcome,[6],inactive
same,outcome,[7],inactive
same,outcome,[13],inactive
same,outcome,[14],inactive
same,outcome,[10],inactive
C=C(C)[C@H]1Cc2c(ccc3c2O[C@@H]2COc4cc(OC)c(OC)cc4[C@@H]2C3=O)O1,outcome,[15],inactive
same,AC50,[11],3.88 µM (active)
same,outcome,[2],inactive
same,outcome,[3],inactive
same,AC50,[6],0.309 µM (active)
same,outcome,[16],inactive
same,AC50,[8],0.347 µM (active)
same,AC50,[9],0.279 µM (active)
same,AC50,[17],0.333 µM (active)
same,AC50,[10],0.193 µM (active)
COP(=O)(NC(C)=O)SC (configuration not stated),outcome,[12],inactive
same,outcome,[3],inactive
same,outcome,[5],inactive
same,outcome,[6],inactive
same,outcome,[7],inactive
same,outcome,[13],inactive
same,outcome,[14],inactive
same,outcome,[18],inactive
same,outcome,[10],inactive
O=c1ccc(=O)[nH][nH]1,outcome,[2],inactive
same,outcome,[6],inactive
same,outcome,[7],inactive
same,outcome,[10],inactive
S=C1NCCN1,outcome,[6],inactive
same,outcome,[7],inactive
same,outcome,[8],inactive
same,outcome,[9],inactive
same,outcome,[10],inactive
CNC(=O)ON=C(SC)C(=O)N(C)C,outcome,[5],inactive
same,outcome,[6],inactive
same,outcome,[14],inactive
same,outcome,[18],inactive
same,outcome,[10],inactive
CCC(CC)Nc1c([N+](=O)[O-])cc(C)c(C)c1[N+](=O)[O-],outcome,[11],inactive
same,AC50,[19],20 µM (active)
same,AC50,[3],6.23 µM (active)
same,AC50,[5],9.85 µM (active)
same,outcome,[7],inactive
same,outcome,[10],inactive
CC(Oc1cccc(Cl)c1)C(=O)O (configuration not stated),outcome,[11],inactive
same,outcome,[5],inactive
same,outcome,[6],inactive
same,outcome,[7],inactive
same,outcome,[10],inactive
CC(C)[C@H](C(=O)O[C@H](C#N)c1cccc(Oc2ccccc2)c1)c1ccc(Cl)cc1,outcome,[11],inactive
same,AC50,[19],20 µM (active)
same,AC50,[3],8.04 µM (active)
same,AC50,[5],20 µM (active)
same,AC50,[8],50 µM (active)
same,AC50,[9],80.5 µM (active)
same,AC50,[17],74.2 µM (active)
same,outcome,[18],inactive
same,AC50,[10],1.53 µM (active)
